Test systems include SK-MEL-2 melanoma; EKVX NSCLC; SN12C renal; UO-31 renal; TK-10 renal; ACHN renal; CAKI-1 renal; A498 renal; CCRF-CEM leukemia; MOLT-4 leukemia; RPMI-8226 leukemia; OVCAR-8 ovarian; OVCAR-5 ovarian; OVCAR-4 ovarian; SK-OV-3 ovarian; OVCAR-3 ovarian; HS 578T breast; NCI/ADR-RES ovarian; IGROV1 ovarian.
Assay in all cases: NCI-60 one-dose screen, 48 h (100 = growth as untreated, 0 = no growth, -100 = all killed)
Holding throughout (conditions): 10 µM unless noted

This is part of a sample that, as a whole, favours compounds with a hit. Of some 83,000 tested, about 20% had one in any assay.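 Percent growth is the endpoint: 0 to 100 indicates growth inhibition (40 means 60% inhibition), 0 means no net growth, and negative values indicate cell death.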 Unmarked numbers belong to inactive results. Activity calls are given as the source filed them. How the source made its calls: active means growth percent below 10; inactive means the rest.

Turning to `CC(C)=C[C@@H]1c2c(c3ccccc3n(C)c2=O)O[C@H]2c3c(c4ccccc4n(C)c3=O)OC(C)(C)[C@@H]12`, the growth in the assay with SK-MEL-2 melanoma is 66.4%; with EKVX NSCLC, 90.9%; with SN12C renal it was 115%; with UO-31 renal, 63.1%; in the assay on TK-10 renal, 123%; in the assay on ACHN renal, 70.4%. For the same compound, the growth with CAKI-1 renal was 87.7%; in the assay on A498 renal, 102%; in the assay on CCRF-CEM leukemia, 46.6%; with MOLT-4 leukemia, 39.5%; with RPMI-8226 leukemia, -36.8% (active); with OVCAR-8 ovarian it was 90.4%. Further, the growth is 98.7% with OVCAR-5 ovarian; 64.9% in the assay with OVCAR-4 ovarian; 118% with SK-OV-3 ovarian; 91.9% with OVCAR-3 ovarian; 93.2% with HS 578T breast; 75.4% with NCI/ADR-RES ovarian.

For the compound `O=C1c2cccc(NCCN=Cc3cc([N+](=O)[O-])ccc3O)c2C(=O)c2c(NCCN=Cc3cc([N+](=O)[O-])ccc3O)cccc21`, the growth in the assay on SK-MEL-2 melanoma is 96%; in the assay on EKVX NSCLC, 87.5%; in the assay with SN12C renal, 40.5%; in the assay with UO-31 renal it was 76.5%; in the assay on TK-10 renal it was 114%; in the assay on ACHN renal, 70.7%. For the same compound, the growth in the assay on CAKI-1 renal was 56.7%; with A498 renal, 80.9%; in the assay on CCRF-CEM leukemia, 32.5%; in the assay on MOLT-4 leukemia, 4.21% (active); in the assay on RPMI-8226 leukemia, 7.36% (active); in the assay with OVCAR-8 ovarian, 78.5%. The growth with OVCAR-5 ovarian was 86.3%; in the assay on OVCAR-4 ovarian, 69.3%; in the assay on IGROV1 ovarian, 73.5%; in the assay on OVCAR-3 ovarian, 85.1%; in the assay on HS 578T breast, 53.9%; with NCI/ADR-RES ovarian it was 99.9%.

On to `O=[N+]([O-])c1ccc(N2c3ccncc3Sc3ccncc32)cc1`, for which the growth with SK-MEL-2 melanoma is 93.8%; in the assay on EKVX NSCLC it was 88.7%; in the assay on SN12C renal, 99%; in the assay on UO-31 renal, 56.9%; with TK-10 renal, 105%; in the assay on ACHN renal it was 93.7%. The growth was 87.8% in the assay on CAKI-1 renal; 112% in the assay on A498 renal; 101% in the assay with CCRF-CEM leukemia; 104% in the assay on MOLT-4 leukemia; 93.5% in the assay with RPMI-8226 leukemia; 87% in the assay on OVCAR-8 ovarian. Besides, the growth with OVCAR-5 ovarian is 118%; in the assay with OVCAR-4 ovarian, 109%; with SK-OV-3 ovarian, 116%; in the assay on OVCAR-3 ovarian, 94.2%; in the assay on HS 578T breast, 104%; with NCI/ADR-RES ovarian, 106%.

With `NS(=O)(=O)c1ccc(-n2nc(C(=O)N/N=C\c3ccc(F)cc3)cc2-c2ccc(Cl)cc2)cc1`, the growth with SK-MEL-2 melanoma is 96.5%; in the assay on EKVX NSCLC, 75.1%; with SN12C renal, 90.7%; in the assay with UO-31 renal, 62.4%; in the assay on TK-10 renal, 136%; in the assay with ACHN renal, 90%. Further, the growth in the assay with CAKI-1 renal is 60.6%; in the assay with A498 renal, 68.5%; with CCRF-CEM leukemia it was 103%; in the assay with MOLT-4 leukemia it was 89.2%; with RPMI-8226 leukemia, 104%; with OVCAR-8 ovarian it was 96.8%. Moreover, the growth is 103% with OVCAR-5 ovarian; 93.5% in the assay with SK-OV-3 ovarian; 76.1% with IGROV1 ovarian; 99.8% in the assay with OVCAR-3 ovarian; 86% with HS 578T breast; 106% in the assay on NCI/ADR-RES ovarian.

Regarding `COc1c(CCC[P+](c2ccccc2)(c2ccccc2)c2ccccc2)cc2c(c1OC)OCO2`, the growth in the assay on SK-MEL-2 melanoma was -24.2% (active); in the assay with EKVX NSCLC, 15.6%; in the assay with SN12C renal, 2.66% (active); with UO-31 renal it was 86.6%; in the assay on TK-10 renal, 2.13% (active); in the assay with ACHN renal, 55.6%. Further, the growth with CAKI-1 renal is 31.9%; with A498 renal it was -9.74% (active); in the assay on CCRF-CEM leukemia it was 29.7%; in the assay with MOLT-4 leukemia, 33.3%; with RPMI-8226 leukemia, 8.37% (active); in the assay with OVCAR-8 ovarian it was 8.63% (active). The growth in the assay on OVCAR-5 ovarian was 30.4%; with SK-OV-3 ovarian, 14.1%; in the assay with IGROV1 ovarian it was 21.2%; in the assay with OVCAR-3 ovarian it was 7.21% (active); in the assay on HS 578T breast, 11.7%; in the assay on NCI/ADR-RES ovarian, 103%.

Take `O=c1[nH]c2ccccc2n1C1CCN(CCOc2ccccc2)CC1`: the growth was 83.3% in the assay on SK-MEL-2 melanoma; 99.7% in the assay with EKVX NSCLC; 97.3% in the assay on SN12C renal; 64.6% in the assay on UO-31 renal; 98.7% in the assay on TK-10 renal; 90.9% in the assay on ACHN renal. The growth in the assay with CAKI-1 renal was 98.8%; in the assay with A498 renal, 63.7%; in the assay on CCRF-CEM leukemia, 74.3%; in the assay on MOLT-4 leukemia, 86.4%; in the assay with RPMI-8226 leukemia it was 41.5%; in the assay on OVCAR-8 ovarian, 79%. Further, the growth was 104% with OVCAR-5 ovarian; 66.7% in the assay with OVCAR-4 ovarian; 91.8% with SK-OV-3 ovarian; 65.4% in the assay with OVCAR-3 ovarian; 54.6% in the assay with HS 578T breast; 94.1% in the assay with NCI/ADR-RES ovarian.

As for `Clc1cccc(Cl)c1C(Nc1nc2ccccc2s1)Nc1nc2ccccc2s1`, the growth with SK-MEL-2 melanoma is 76%; in the assay with EKVX NSCLC it was 97.1%; in the assay with SN12C renal, 108%; with UO-31 renal, 75%; in the assay with TK-10 renal it was 114%; with ACHN renal it was 89.3%. Also, the growth was 108% in the assay on CAKI-1 renal; 112% with A498 renal; 81.7% with CCRF-CEM leukemia; 89.5% with MOLT-4 leukemia; 5.02% (active) with RPMI-8226 leukemia; 108% with OVCAR-8 ovarian. Moreover, the growth with OVCAR-5 ovarian is 90.3%; in the assay on SK-OV-3 ovarian it was 94.2%; with IGROV1 ovarian, -15.1% (active); in the assay with OVCAR-3 ovarian, 114%; with HS 578T breast, 106%; in the assay on NCI/ADR-RES ovarian it was 108%.

For `CC(C)Sc1nc(NNC(N)=S)c(C#N)c(-c2ccc(F)cc2)n1`, the growth was 103% in the assay with SK-MEL-2 melanoma; 96.7% in the assay on EKVX NSCLC; 96.1% with SN12C renal; 79.7% with UO-31 renal; 96.3% with TK-10 renal; 94.3% with ACHN renal. Also, the growth in the assay with CAKI-1 renal is 88.8%; with A498 renal, 61.7%; in the assay with CCRF-CEM leukemia it was 93.2%; in the assay with MOLT-4 leukemia, 95.7%; with OVCAR-8 ovarian, 97.4%; in the assay with OVCAR-5 ovarian it was 88.3%. Also, the growth was 102% in the assay with OVCAR-4 ovarian; 83.9% with SK-OV-3 ovarian; 97.1% with IGROV1 ovarian; 113% with OVCAR-3 ovarian; 101% with HS 578T breast; 99% with NCI/ADR-RES ovarian.

Values taken from PubChem BioAssay (NCI).
